A word on the inhibition: it is the share of the control response that was lost under treatment.

Structures are written as SMILES. Unmarked numbers belong to inactive results. The rule behind the calls is not given here.

The assay has as its system Rolipram. Nature of the assay: selectivity profile across receptors and CYP450s – biochemical, Ricerca HitProfilingScreen, CYP450, set 2, selectivity assay for S1P4 agonist project, profiling panel (AID 540332). To be noted: at 30 µM; active compounds read high.

With `COCCN=C1S/C(=C\c2cc(C)n(-c3ccc(F)cc3F)c2C)C(=O)N1C`, the inhibition was 15%.
